Data from PubChem BioAssay AID1159580 (chemical genetic matrix, 2015).
The campaign covered roughly 5,500 compounds. About 2,000 (36%) were called active. Another 18% or so got no clear call; they are omitted. Rule as the data show it: active = normalized growth mostly below about 0.91 (no sharp cut-off); inconclusive = no clear call, values can overlap the other calls; inactive = mostly above about 0.92. Some of the results follow.

Test: chemical genetic growth profiling, strain panel (AID 1159580);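 also: tested at 20 µM; growth read once vehicle control cultures reached saturation at 30 °C; 1 = growth at the plate median or of vehicle wells; lower values mean less growth of the strain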
Conditions: S. cerevisiae deletion strains, growth OD

Measured: normalized growth

COc1[nH]c2ccc(F)cc2c1C(=O)OCC1CCN(CCNS(C)(=O)=O)CC1
inactive: locus YAL040C, strain CLN3, active compounds read low 0.958 | locus YCL061C, strain MRC1 (second series), active compounds read low 0.994 | locus YDR150W, strain NUM1, active compounds read low 0.986 | locus YDR363W, strain ESC2, active compounds read low 0.995 | locus YER002W, strain NOP16, active compounds read low 1.01 | locus YGR078C, strain PAC10, active compounds read low 1.02 | locus YJR075W, strain HOC1, active compounds read low 1.01 | locus YNL153C, strain GIM3, active compounds read low 1.01 | locus YNL175C, strain NOP13, active compounds read low 1 | locus YNL197C, strain WHI3, active compounds read low 1.02 | locus YNL224C, strain SQS1, active compounds read low 1.01 | locus YOR083W, strain WHI5 (second series), active compounds read low 0.993 | locus YPL241C, strain CIN2, active compounds read low 1.01
